Among the data in publication PMC5913336, “True equilibrium measurement of transcription factor-DNA binding affinities using automated polarization microscopy” are binding signal values, retold here.

This assay addresses T1, Cad (Drosophila melanogaster, UniProt P09085 273-344).
T1 sequence: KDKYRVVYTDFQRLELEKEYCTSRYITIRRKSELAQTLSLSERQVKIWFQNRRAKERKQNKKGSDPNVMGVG
The assay is described as follows: FP; 20 mM Tris-acetate pH 7.0, 50 "nM" NaCl as printed (probably mM), 0.01% Tween 20, 0.1 mM DTT; conventional titration. The following applies: tags: N-GST (pGEX-6P-1, kept); dsDNA, one strand shown.
In the case of CGCTTTTTATA, the binding signal is 3.5 Kd / Kd of best base at the position.

Take CACATTTTATA: the binding signal is 2.5 Kd / Kd of best base at the position.

On to AACTTTTTATA, for which the binding signal is 2.9 Kd / Kd of best base at the position.

CACTTATTATA: the binding signal is 2.8 Kd / Kd of best base at the position.
